Legend:
Assay in all cases: log2 ratio of Biotin-Ahx-Ub-VS probe labelling (fragment/DMSO); higher = less target engagement (more negative = stronger competition), active = hit call of the paper (q ≤ 0.05, log2 ratio ≤ -1)
Details in all cases: compound concentration: 200 uM; treatment time: 3 h
OTUD6B = biological target: T1, OTUD6B (UniProt Q8N6M0)
T1 sequence (whole entry): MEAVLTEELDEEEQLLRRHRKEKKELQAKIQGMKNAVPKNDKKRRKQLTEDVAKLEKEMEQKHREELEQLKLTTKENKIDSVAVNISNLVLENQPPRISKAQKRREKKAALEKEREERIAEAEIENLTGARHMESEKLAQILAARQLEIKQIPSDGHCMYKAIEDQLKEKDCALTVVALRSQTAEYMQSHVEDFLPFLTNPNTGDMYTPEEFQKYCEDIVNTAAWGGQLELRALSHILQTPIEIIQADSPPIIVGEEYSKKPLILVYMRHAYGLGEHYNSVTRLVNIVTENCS
Outline: (§1)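 HEK293T lysate, 495 µg per sample in Tris/CHAPS/IGEPAL buffer with protease inhibitors, was treated in triplicate with fragment at 200 µM or vehicle for 3 h and then with Biotin-Ahx-Ub-VS at 0.5 µM final for 1 h. Labelled DUBs were NeutrAvidin-enriched, digested with LysC and trypsin, and run by diaPASEF LC-MS/MS. Spectronaut label-free quantities were global-median-normalised, and values are average log2 fragment/vehicle ratios by unpaired t-test on proteins with ≥2 unique peptides.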

OTUD7B = biological target: T2, OTUD7B (UniProt Q6GQQ9)
T2 sequence (whole entry): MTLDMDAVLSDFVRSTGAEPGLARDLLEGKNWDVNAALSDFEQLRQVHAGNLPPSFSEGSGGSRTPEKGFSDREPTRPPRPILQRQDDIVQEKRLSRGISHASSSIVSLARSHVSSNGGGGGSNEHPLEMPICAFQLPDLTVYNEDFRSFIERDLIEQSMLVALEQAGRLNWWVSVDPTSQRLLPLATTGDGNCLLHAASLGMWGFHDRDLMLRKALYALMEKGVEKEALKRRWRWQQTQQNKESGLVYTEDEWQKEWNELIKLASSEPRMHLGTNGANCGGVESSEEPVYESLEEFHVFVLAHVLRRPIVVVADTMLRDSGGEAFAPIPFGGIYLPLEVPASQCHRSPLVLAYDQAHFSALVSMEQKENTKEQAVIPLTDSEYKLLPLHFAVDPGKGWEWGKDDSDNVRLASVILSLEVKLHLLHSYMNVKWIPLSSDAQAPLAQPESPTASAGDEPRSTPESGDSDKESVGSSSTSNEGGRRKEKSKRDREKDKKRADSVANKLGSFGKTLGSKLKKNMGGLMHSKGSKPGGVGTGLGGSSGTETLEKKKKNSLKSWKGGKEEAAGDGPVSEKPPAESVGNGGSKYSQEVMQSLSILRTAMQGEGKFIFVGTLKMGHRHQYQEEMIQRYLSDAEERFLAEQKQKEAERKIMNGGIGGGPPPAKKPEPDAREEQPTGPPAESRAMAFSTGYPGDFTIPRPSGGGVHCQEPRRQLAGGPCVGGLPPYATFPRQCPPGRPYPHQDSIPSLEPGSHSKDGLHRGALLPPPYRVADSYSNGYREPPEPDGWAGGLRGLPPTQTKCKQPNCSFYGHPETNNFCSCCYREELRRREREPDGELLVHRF
Outline: as §1

PRPF8 = PRPF8 (UniProt Q6P2Q9)
Outline: as §1

PSMD7 = biological target: T3, PSMD7 (UniProt P51665)
T3 sequence (whole entry): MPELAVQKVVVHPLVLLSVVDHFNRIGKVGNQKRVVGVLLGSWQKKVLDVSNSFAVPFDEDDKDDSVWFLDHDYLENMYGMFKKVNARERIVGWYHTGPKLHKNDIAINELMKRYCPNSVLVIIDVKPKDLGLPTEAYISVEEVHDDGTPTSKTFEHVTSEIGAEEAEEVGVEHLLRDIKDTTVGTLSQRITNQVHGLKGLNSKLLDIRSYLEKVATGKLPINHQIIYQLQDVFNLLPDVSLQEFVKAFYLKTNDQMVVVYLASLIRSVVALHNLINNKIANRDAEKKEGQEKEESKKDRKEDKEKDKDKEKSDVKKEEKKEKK
Outline: as §1

UCHL1 = UCHL1 (UniProt P09936)
Outline: as §1

UCHL3 = biological target: T4, UCHL3 (UniProt P15374)
T4 sequence (whole entry): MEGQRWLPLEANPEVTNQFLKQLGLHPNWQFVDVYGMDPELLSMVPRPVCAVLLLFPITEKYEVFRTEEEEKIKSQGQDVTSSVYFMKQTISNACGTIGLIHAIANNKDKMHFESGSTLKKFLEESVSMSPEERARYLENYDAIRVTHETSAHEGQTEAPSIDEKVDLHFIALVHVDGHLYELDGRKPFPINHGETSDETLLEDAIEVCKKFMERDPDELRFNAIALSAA
Outline: as §1

UCHL5 = biological target: T5, UCHL5 (UniProt Q9Y5K5)
T5 sequence (whole entry): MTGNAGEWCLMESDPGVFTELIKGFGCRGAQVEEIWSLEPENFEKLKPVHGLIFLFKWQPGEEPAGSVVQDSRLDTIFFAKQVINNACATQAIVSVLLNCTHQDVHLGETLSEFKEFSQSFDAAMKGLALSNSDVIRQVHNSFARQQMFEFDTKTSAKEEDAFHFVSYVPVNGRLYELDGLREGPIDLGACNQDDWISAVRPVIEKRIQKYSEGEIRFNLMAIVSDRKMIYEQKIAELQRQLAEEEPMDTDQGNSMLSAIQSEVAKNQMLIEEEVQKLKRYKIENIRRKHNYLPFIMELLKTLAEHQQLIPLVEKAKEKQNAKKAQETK
Outline: as §1

USP10 = USP10 (UniProt Q14694)
Outline: as §1

USP15 = biological target: T6, USP15 (UniProt Q9Y4E8)
T6 sequence (whole entry): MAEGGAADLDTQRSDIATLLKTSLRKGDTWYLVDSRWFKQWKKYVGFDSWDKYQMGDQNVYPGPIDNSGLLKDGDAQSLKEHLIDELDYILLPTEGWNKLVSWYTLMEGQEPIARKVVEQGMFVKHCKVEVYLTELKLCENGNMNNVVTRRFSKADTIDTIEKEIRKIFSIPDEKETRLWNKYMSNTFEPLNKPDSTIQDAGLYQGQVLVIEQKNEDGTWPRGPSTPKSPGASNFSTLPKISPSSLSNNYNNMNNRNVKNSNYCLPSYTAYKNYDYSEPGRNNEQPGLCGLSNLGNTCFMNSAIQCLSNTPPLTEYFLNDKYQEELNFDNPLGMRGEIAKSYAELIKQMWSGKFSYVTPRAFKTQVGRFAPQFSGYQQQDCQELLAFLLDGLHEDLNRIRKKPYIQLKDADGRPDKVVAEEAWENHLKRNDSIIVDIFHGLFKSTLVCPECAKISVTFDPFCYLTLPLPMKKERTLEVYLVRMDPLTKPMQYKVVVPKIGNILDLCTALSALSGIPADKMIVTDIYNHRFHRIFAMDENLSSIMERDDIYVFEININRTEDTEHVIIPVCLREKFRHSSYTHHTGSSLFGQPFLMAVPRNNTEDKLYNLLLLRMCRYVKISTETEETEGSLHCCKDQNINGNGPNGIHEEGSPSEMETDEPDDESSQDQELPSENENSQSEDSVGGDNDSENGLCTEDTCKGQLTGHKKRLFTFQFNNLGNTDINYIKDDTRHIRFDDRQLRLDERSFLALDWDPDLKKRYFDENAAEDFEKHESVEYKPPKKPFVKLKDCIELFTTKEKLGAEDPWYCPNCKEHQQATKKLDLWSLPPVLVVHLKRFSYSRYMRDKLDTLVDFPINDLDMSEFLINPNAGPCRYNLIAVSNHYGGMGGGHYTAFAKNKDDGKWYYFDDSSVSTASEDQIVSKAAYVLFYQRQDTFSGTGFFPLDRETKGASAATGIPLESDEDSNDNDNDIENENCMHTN
Outline: as §1

USP16 = USP16 (UniProt Q9Y5T5)
Outline: as §1

Measured: log2 ratio of Biotin-Ahx-Ub-VS probe labelling

Chain of USP10 (Q14694 whole entry): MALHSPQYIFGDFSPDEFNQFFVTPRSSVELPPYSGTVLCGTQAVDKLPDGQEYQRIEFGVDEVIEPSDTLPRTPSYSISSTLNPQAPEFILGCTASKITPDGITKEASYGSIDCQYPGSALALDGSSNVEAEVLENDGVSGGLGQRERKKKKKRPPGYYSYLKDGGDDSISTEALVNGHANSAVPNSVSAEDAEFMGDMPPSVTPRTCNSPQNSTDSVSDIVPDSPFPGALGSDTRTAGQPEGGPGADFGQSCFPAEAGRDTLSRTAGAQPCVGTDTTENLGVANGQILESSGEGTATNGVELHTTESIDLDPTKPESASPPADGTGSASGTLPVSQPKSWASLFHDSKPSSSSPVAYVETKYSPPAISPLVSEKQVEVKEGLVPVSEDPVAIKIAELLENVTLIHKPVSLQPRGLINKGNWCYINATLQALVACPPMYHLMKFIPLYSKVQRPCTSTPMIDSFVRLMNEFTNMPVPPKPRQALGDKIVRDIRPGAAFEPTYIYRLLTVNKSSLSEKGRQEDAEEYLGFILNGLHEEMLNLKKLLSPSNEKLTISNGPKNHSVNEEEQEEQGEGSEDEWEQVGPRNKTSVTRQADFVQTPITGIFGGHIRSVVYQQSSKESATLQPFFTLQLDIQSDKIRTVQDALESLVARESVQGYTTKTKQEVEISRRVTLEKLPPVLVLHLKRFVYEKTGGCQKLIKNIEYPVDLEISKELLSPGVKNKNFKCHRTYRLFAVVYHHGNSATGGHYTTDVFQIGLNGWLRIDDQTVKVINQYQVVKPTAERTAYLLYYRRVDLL
Chain of USP16 (Q9Y5T5 whole entry, looked up): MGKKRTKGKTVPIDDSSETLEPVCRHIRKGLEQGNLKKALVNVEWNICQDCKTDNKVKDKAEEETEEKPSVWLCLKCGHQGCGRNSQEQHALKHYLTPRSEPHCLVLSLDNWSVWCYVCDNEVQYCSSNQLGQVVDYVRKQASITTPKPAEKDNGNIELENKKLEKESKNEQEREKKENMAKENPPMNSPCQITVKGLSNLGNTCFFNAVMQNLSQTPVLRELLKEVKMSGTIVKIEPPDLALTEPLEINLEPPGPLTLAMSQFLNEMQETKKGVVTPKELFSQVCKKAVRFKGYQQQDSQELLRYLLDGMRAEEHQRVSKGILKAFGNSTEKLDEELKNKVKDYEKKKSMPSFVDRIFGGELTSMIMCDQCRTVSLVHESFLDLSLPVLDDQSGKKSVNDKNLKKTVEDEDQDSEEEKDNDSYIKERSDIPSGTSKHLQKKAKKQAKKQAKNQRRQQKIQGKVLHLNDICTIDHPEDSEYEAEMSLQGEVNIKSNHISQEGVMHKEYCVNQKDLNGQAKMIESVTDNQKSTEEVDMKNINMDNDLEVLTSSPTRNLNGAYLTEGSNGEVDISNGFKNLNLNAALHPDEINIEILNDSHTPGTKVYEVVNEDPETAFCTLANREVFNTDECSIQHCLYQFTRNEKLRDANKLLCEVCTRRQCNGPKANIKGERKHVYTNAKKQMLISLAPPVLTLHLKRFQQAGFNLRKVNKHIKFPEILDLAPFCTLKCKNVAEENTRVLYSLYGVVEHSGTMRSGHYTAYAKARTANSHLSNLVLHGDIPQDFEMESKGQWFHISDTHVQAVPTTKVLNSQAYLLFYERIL
Chain of UCHL1 (P09936 whole entry, looked up): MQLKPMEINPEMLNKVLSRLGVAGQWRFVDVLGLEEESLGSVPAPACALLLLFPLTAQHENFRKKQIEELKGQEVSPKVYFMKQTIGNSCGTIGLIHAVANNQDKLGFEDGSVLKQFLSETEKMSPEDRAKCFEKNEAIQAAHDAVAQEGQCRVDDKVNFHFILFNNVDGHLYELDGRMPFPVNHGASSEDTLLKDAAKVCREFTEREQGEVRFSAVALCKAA

Cc1noc(C)c1CNC(=O)CCl
active: OTUD7B -1.46 | UCHL1 -2.12
inactive: OTUD6B -0.543 | PRPF8 -0.184 | PSMD7 -0.529 | UCHL3 -0.701 | UCHL5 -0.89 | USP10 -0.261 | USP15 -0.867 | USP16 -0.591
